High-throughput results as filed in PubChem BioAssay.
CRFR2-BP ag: agonists of CRF-BP/CRF-R2 complex, primary screen, cell-based, HEK293, calcium dye fluorescence, uHTS | activation, % at 13.2 µM | 0.46% of 350,000 active | calcium dye fluorescence (FLIPR); percent of saturating CRF peptide response | AID 588473, 2011;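 active = activation of at least 50%, plus an integration ratio under a set limit after plate pattern correction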
CRFR2-BP antag: antagonists of CRF-BP/CRF-R2 complex, primary screen, cell-based, HEK293, calcium dye fluorescence, uHTS; CRF-induced calcium fluorescence; inhibition, % at 11.8 µM; 0.59% of 350,000 active;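 active = inhibition of the ligand-induced calcium signal above about 50% at the single tested concentration, limit read from the data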
MPTP block: mitochondrial permeability transition pore inhibitors, primary screen, biochemical, isolated mouse mitochondria, absorbance. AID 602449, 2012. Ca2+ swelling absorbance, 30 min. inhibition, % at 10 µM. 1.4% of 360,000 active;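 active = inhibition of 50% or more, scaled per plate between neutral and stimulator controls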
TMEM16A act: TMEM16A chloride channel activators or potentiators, primary screen, cell-based, HTS; HEK293 TMEM16A/YFP-H148Q/I152L, iodide quench fluorescence; stronger effect = lower value; B-score at 10 µM; 0.3% of 340,000 active; AID 623877, 2012;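 active = fluorescence-ratio B-score plate-corrected deviation score at least 3 library SD below zero, with starting fluorescence score within 5 deviations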;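 also: channel opened by trigger with iodide after compound preincubation; score built on the fluorescence ratio of max minus min over baseline; more negative score means more quench and so TMEM16A activation or potentiation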
TMEM16A inh: TMEM16A chloride channel inhibitors, primary screen, cell-based, HTS; HEK293 TMEM16A/YFP iodide influx fluorescence, ionomycin; AID 588511, 2011; Anoctamin-1 (Mus musculus), Q8BHY3; normalized B-score (activity score, 25-100; higher = stronger inhibition) at 10 µM; 1.2% of 310,000 active;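 active = ratio plate-corrected score three or more library SD toward inhibition, starting fluorescence score within five deviations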;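 also: score derived from kinetic fluorescence span divided by baseline fluorescence per well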
NR3A LBD binder: binders of NR3A ligand-binding domain, primary screen, biophysical, differential scanning fluorimetry, uHTS. Tm shift relative to glycine control, % at 25 µM. NR3A LBD differential scanning fluorimetry, Tm shift; 0% = protein alone, 100% = glycine-bound protein. AID 1259313, 2017. 2.5% of 340,000 active. Glutamate receptor ionotropic, NMDA 3A (GRIN3A) ligand-binding domain;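 active = melting temperature shift of at least 10% of the positive control shift, at one fixed dose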
Large screens that a line does not name were inactive. An excerpt weighted towards active compounds, which were near 5.1% of everything screened.

COc1c(C(=O)NNC(=O)c2ccccc2)csc1Br	NR3A LBD binder 12.5
Cc1noc(C)c1NC(=O)N(C)C[C@H]1Oc2ccc(NC(=O)C3CC3)cc2C(=O)N([C@H](C)CO)C[C@@H]1C	none (no result: TMEM16A inh)
Cc1cccc(COc2ccc(/C=N/NC(=O)c3nnn(-c4nonc4N)c3C)cc2)c1	none
Cc1ccc(/C=N/NC(=O)c2nnn(-c3nonc3N)c2CNc2ccccc2)cc1	NR3A LBD binder 35
CC(C)(C)CC(C)(C)NC(=S)Nc1ccc2nc(-c3ccccn3)c(-c3ccccn3)nc2c1	none
O=C(Nc1ccc(Cl)c(-c2nc3ccccc3[nH]2)c1)c1ccc2c(c1)OCO2	none
O=C(c1ccc2n[nH]nc2c1)N1CCN(c2ccc(C(F)(F)F)cn2)CC1	none (no result: TMEM16A inh)
C[C@@H]1CN([C@H](C)CO)C(=O)CCCn2nncc2CO[C@@H]1CN(C)S(=O)(=O)c1ccc(F)cc1	none (no result: TMEM16A act, TMEM16A inh, NR3A LBD binder)
CCCc1cc(C(=O)Nc2cccc(Cl)c2)no1	NR3A LBD binder 13
CC(=O)Nc1ccc(Nc2cc(C)c3ccccc3n2)cc1	NR3A LBD binder 12.6
Cc1c(C(=O)NCc2ccccn2)sc2nc(-c3ccc(F)cc3)cn12	none
COc1ccccc1NC(=O)c1ccc(NC(=O)c2cc3c(s2)CCC3)cc1	NR3A LBD binder 30.4
CC(C)(C)NC(=O)/C(=C/c1ccccc1F)NC(=O)c1ccc([N+](=O)[O-])cc1	CRFR2-BP antag 52.5
Nc1cc(=O)[nH]c(SCc2cccc3ccccc23)n1	none
COc1ccc(NC(=S)Nc2ccc(OC(F)F)cc2)cn1	none
C[C@H]1[C@@H](c2ccccc2)Oc2ccc(Cl)cc2S(=O)(=O)N1Cc1ccc(F)cc1F	NR3A LBD binder 15.4 (no result: TMEM16A act, TMEM16A inh)
COc1cc(NC(=O)c2c(-c3ccccc3Cl)noc2C)c2ncccc2c1	none
CCOc1cc(/C=N/NC(=O)c2nnn(-c3nonc3N)c2C)ccc1OCc1cccc(F)c1	NR3A LBD binder 26.0
CCOC(=O)c1c(-c2ccccc2)oc2ccc(O)c(CN3CCOCC3)c12	none
Cc1[nH]c(C)c(S(=O)(=O)NCCc2ccccc2)c1C(=O)N1CCCCC1	CRFR2-BP antag 70
O=c1ncn(-c2cccc(Cl)c2)c2ccccc12	none
O=C(NCc1cccs1)c1ccc2sc([C@H]3C[C@H](O)[C@@H](CO)O3)nc2c1	none (no result: CRFR2-BP ag, CRFR2-BP antag, TMEM16A act, TMEM16A inh, NR3A LBD binder)
COc1ccc(NC(=O)CN2C(=O)NC(C)(Cc3ccc(OC)c(OC)c3)C2=O)cc1 (stereo not drawn)	none (no result: TMEM16A act, TMEM16A inh, NR3A LBD binder)
Cc1ccc(-c2n[nH]c(=S)n2/N=C/c2cccn2C)cc1	CRFR2-BP antag 52
CCN(c1ccccc1)S(=O)(=O)c1cc2c(cc1C)NC(=O)CO2	none
Cc1c(C(=O)O)sc(S(=O)(=O)N2CCN(C(=O)Cc3ccc(Cl)cc3)CC2)c1C(=O)O	none (no result: TMEM16A inh)
COc1ccc(-c2sc3ccccc3c2-c2ccc(OCCN3CCCCC3)cc2)cc1	CRFR2-BP antag 62 (no result: TMEM16A act, TMEM16A inh)
O=C(CNc1cccc(C(F)(F)F)c1)N/N=C/c1cn(-c2ccccc2)nc1-c1ccccc1	NR3A LBD binder 34.3
COc1ccc(/C=N/Nc2ccc([N+](=O)[O-])cc2)cc1O	NR3A LBD binder 27
OC(c1cccc(Cl)c1)c1ncc(-c2cccc3ccccc23)[nH]1 (stereo not drawn)	none (no result: CRFR2-BP ag, CRFR2-BP antag, TMEM16A act, TMEM16A inh, NR3A LBD binder)
Cc1ccc(S(=O)(=O)n2nc(OC(=O)c3ccco3)cc2N)cc1	CRFR2-BP antag 60.0
O=C1CCCN1CCCNc1nc(NCc2ccccc2)nc2ccsc12	none (no result: CRFR2-BP ag, CRFR2-BP antag, TMEM16A act, TMEM16A inh, NR3A LBD binder)
Oc1ccccc1-c1nc(NCc2ccco2)c2ccccc2n1	NR3A LBD binder 14
